This is a sample that favours compounds with a hit; in the whole collection about 7.3% have one here.
AmpC no deterg: inhibitors of E. coli AmpC beta-lactamase without detergent. Potency, µM (titrated, usually from 57.1 µM), hits mostly inhibitors. P00811. AID 485341. AmpC nitrocefin hydrolysis, absorbance 480 nm, 0.0001% Triton. hit rate 0.52% among 330,000; also: nearly all actives have a fitted effect of over 20% in size
Target sequence (P00811 whole entry, looked up): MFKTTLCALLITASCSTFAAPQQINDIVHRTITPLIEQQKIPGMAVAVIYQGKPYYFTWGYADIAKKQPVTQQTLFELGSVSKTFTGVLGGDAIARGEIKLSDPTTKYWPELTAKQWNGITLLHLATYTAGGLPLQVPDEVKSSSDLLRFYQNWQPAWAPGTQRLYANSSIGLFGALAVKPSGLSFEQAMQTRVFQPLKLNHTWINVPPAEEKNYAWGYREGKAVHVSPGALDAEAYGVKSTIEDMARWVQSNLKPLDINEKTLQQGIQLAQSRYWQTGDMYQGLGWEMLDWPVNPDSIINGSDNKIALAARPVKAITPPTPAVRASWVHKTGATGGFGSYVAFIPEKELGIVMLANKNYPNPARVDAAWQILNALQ
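AmpC (5.3 nM in the dispensed reagent) in 20 mM phosphate pH 7.0 with 0.01% (detergent screen) or 0.0001% Triton X-100 was preincubated with compounds for 15 min at room temperature. Nitrocefin was then added from an 800 uM solution, and hydrolysis was followed at 480 nm.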
HCMV antiviral: human cytomegalovirus inhibition | HFF cells, HCMV-luciferase reporter, 72 h; active compounds read low | activity change, negative = inhibition, % at 57.5 µM | hit rate 4.5% among 410,000 | AID 1259415; in the data active = activity change below about -60%; inconclusive = no clear call, values can overlap the other calls; inactive = above about -39%
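Human foreskin fibroblasts infected with luciferase-reporter HCMV at MOI 1 PFU/cell, compounds at two doses. Luciferase measured 72 h post infection; normalized to buffer-only basal and Salinomycin (10uM) controls.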
HCV inhibitor: blocks hepatitis C virus. hit rate 3.4% among 340,000. AID 651820. Huh7.5.1 HCVcc-Cre infection, luciferase reporter, 44 h. Potency, µM (highest dose often 41.8 µM), usual class: inhibitors
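1,000 cells/well; 4 h culture; + compound; + HCVcc-Cre (~0.5 moi); 44 h; luciferase substrate, RT 15 min; read 15 sec.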
AmpC inh detg: blocks E. coli AmpC beta-lactamase in detergent assay; P00811; AmpC hydrolysis of nitrocefin, absorbance 480 nm, 0.01% Triton; Potency, µM (highest dose often 114 µM), usual class: inhibitors; hit rate 0.041% among 370,000; AID 485294; also: nearly all actives have a fitted effect of over 25% in size
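20 mM phosphate pH 7.0 + 0.01% (detergent screen) or 0.0001% Triton X-100; 5.3 nM AmpC reagent; cpd preinc 15 min RT; nitrocefin (800 uM stock) to start; A480 q20 s × 4 min; Activity was normalised to no-enzyme and no-compound control wells.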
FMDV inh: blocks foot and mouth disease virus; FMDV antiviral cell-based qHTS; Potency, µM (highest dose often 57.9 µM), actives largely listed as inhibitors; hit rate 1.2% among 410,000; AID 1159524; calls by dose curve; tested in HEK293T cells; also: read-out not given here; nearly all actives have a fitted effect of over 45% in size
A number is an active result; n = inactive; u = inconclusive; x = not tested or not shown. Unless noted, calls follow the shape of the dose curve; as a rule, active = well fitted curve in the direction sought with a large enough effect; inconclusive = small, poorly fitted or top-dose-only effect, or another doubt; inactive = no such curve, though single readings can be large; an effect the other way counts as inactive or inconclusive.

SMILES	AmpC no deterg	HCMV antiviral	HCV inhibitor	AmpC inh detg	FMDV inh
CCCCCCCCCCCn1nnnc1N	x	n	n	x	n
Cc1ccc(S(=O)(=O)CCC(=O)Nc2ccccc2Cl)cc1	n	n	n	n	n
Cc1nn(Cc2ccc(C(=O)NN)cc2)c(C)c1Cl	n	n	n	u	n
COc1ccc(NC(=O)c2nc[nH]c2C(=O)N2CCN(c3ccccc3)CC2)cc1	n	-72	n	n	n
C=CCN=C1S/C(=C/c2cccc([N+](=O)[O-])c2)C(=O)N1CC=C	n	-74	u	n	u
O=C(COc1ccc2ccccc2c1Br)Nc1cccnc1	n	n	u	n	n
O=C(/C=C/c1ccc(Br)cc1)NC(=O)c1ccccc1O	u	-101.7	n	n	n
COc1ccc(Cn2cc(CN3CC(N4CCSCC4)CS3(=O)=O)nn2)cc1 (stereo not given)	x	-100	x	x	n
Cc1ccc(NC(=O)CSc2nnc(-c3cc4occc4n3C)n2-c2ccccc2C)cc1F	x	n	x	n	n
c1ccc(-c2cnc(-c3ccccn3)nn2)cc1	x	n	0.501µM	x	n
COc1ccc(/C=C(\C#N)c2nc3ccc(C)cc3[nH]2)cc1Oc1ccc(C(F)(F)F)cc1[N+](=O)[O-]	n	-67.9	u	n	n
COc1ccc(C(=O)Nc2ccccc2C(=O)N2CCCCCC2)cc1	n	u	n	n	n
C[C@@H]1COC(=O)[C@@H](Cc2ccc(F)cc2)C/C=C\C[C@@H](CC(=O)NCCO)C(=O)N1	n	n	n	x	n
CC(=O)c1cnn(-c2nc3c(C)cccc3s2)c1C	n	-98.8	n	n	n
O=C(CCn1c(=O)c2cccn2c2cccnc21)NCc1cccc(Br)c1	x	-60.7	x	n	n
COc1ccc(/C=C2\SC(=S)N(CCC(=O)NC3=NCCS3)C2=O)cc1OC	n	n	n	u	n
Cc1ccc(NC(=O)c2sc3ncnc(N4CCN(c5ccccn5)CC4)c3c2C)c(C)c1	n	u	u	n	n
O=C(c1ccc2ccccc2c1)N1CCn2c(nnc2C(=O)N2CCOCC2)C1	x	n	x	x	x
CCCCCC(C)NC(=S)NC(=O)c1cc(S(=O)(=O)N2CCOCC2)ccc1C (stereo not given)	n	-62.5	u	n	u
O=C(NCc1nnc2n1CCN(Cc1cc3c(cc1Cl)OCO3)CC2)c1cccc(F)c1	x	x	x	x	n
CC(C)c1nnc(NC(=O)c2nc(S(=O)(=O)Cc3ccccc3)ncc2Cl)s1	n	-110.4	u	u	4.47µM
O=C(NC(=S)Nc1ccc(N2CCOCC2)c(Cl)c1)c1cncc(Br)c1	n	n	n	n	n
Cc1ccccc1NC(=O)c1ccc(-c2ccc(Cl)cc2Cl)o1	n	n	12.6µM	n	n
CCN(CC)S(=O)(=O)c1cccc(C(=O)Nc2nc3cc4c(cc3s2)OCCO4)c1	n	-98.3	2.24µM	n	12.6µM
CC1=Nc2cc(C(=O)NCCN3CCOCC3)ccc2Sc2c(C)ccc(C)c21	n	n	n	n	n
SMILES	AmpC no deterg	HCMV antiviral	HCV inhibitor	AmpC inh detg	FMDV inh
O=C(NCCO)C(=O)Nc1cc2c3c(c1)CCN3C(=O)CC2	n	n	n	n	n
COc1ccc(C)cc1NC(=O)C1CCN(S(=O)(=O)c2cc(Br)cc3c2N(C(C)=O)CC3)CC1	x	n	x	n	n
C(=N\Nc1nncc2ccccc12)/c1ccccn1	n	-98	3.2µM	n	u
CSC[C@@H]1NC(=S)N(c2ccc(C)cc2)C1=O	n	n	n	n	11.2µM
C[C@H](NC(=O)c1[nH]cnc1C(=O)N[C@@H](C)CO)c1ccccc1	x	n	x	x	n
COC(=O)c1c(NC(=O)CSc2ncnc3ccccc23)sc(C)c1C	x	n	18µM	x	n
O=C(OCCOc1ccccc1)c1cc(S(=O)(=O)N2CCOCC2)c(Cl)cc1Cl	x	-63	x	x	u
COc1ccc(OC)c(Nc2nc(-c3cccs3)cs2)c1	n	n	14.1µM	n	x
OCCN1CCN(c2ncnc3c2c(-c2ccccc2)cn3-c2ccc(F)cc2)CC1	n	n	n	n	u
CC1CN(Cc2csc(-c3ccc(Cl)cc3)n2)CC(C)O1 (stereo not given)	n	u	11µM	n	n
CC(=O)NCC(=O)NCC1Cc2cc(C)cc(-c3ccccn3)c2O1 (stereo not given)	x	x	x	x	n
Cc1ccc(C)c(NC(=O)CSc2nc3nccnc3c(=O)n2CCc2c[nH]c3ccccc23)c1	x	n	x	n	n
O=c1cnnc(N/N=C/c2ccccn2)[nH]1	n	n	6.3µM	n	n
C[C@H]1COC(=O)[C@@H](Cc2ccc(F)cc2)C/C=C\C[C@@H](CC(=O)NCCO)C(=O)N1	n	n	3.5µM	x	n
O=C1NC(=NCc2ccccc2)NC1(c1ccccc1)c1ccccc1	x	n	u	x	n
CCOC(=O)c1[nH]c(C)c(CCC(=O)N2CCN(c3cccc(OC)c3)CC2)c1C	x	n	x	n	n
Cc1c(Br)c(O)c(Br)c2sc(=O)oc12	20µM	n	n	n	n
Cc1cccn2c(=O)c(C(=O)NCc3ccccc3Cl)c(O)nc12	x	n	x	n	n
COc1cc([N+](=O)[O-])cc(/C=C2/SC(=S)N(Cc3ccccc3)C2=O)c1O	n	-88	n	n	u
O=C(CCCl)Nc1nc2c(s1)CCc1ccccc1-2	n	n	n	n	n
CCN(C(=O)CSc1nnc(C2CC2)n1-c1ccccc1)C1CCS(=O)(=O)C1 (stereo not given)	n	n	n	n	n
COc1cc(CNCCCN2CCOCC2)ccc1OCC(=O)Nc1cccc(C(F)(F)F)c1	n	n	10µM	n	n
CCOC(=O)C1CCN(c2ncnc3c2c(-c2ccccc2)cn3-c2ccccc2)CC1	n	n	10µM	n	n
Cc1cccc(C(=O)NCC(=O)N2CCN(c3ccccn3)CC2)c1	n	-104	n	x	n
COc1ccccc1CN1CC(C(=O)NCCc2ccc(C)o2)CCC1=O (stereo not given)	n	n	n	n	n
SMILES	AmpC no deterg	HCMV antiviral	HCV inhibitor	AmpC inh detg	FMDV inh
Cc1ccc(/C=C2/NC(=O)N(Cc3ccccc3F)C2=O)o1	n	-72	n	n	n
Nc1ncnc(N2CCc3ccccc32)c1[N+](=O)[O-]	n	-83	n	n	n
COc1ccc(/C=C/c2c([N+](=O)[O-])c(=O)n(C)c(=O)n2C)c(OC)c1	n	n	11.2µM	n	u
S=C1NC[C@H](Cc2cccc3ccccc23)N1CC1CCCCC1	n	n	2.8µM	n	n
COc1ccc(NC(=O)c2c(C)oc3ccc(O)c(CN4CCCCCC4)c23)cc1	x	-67	x	n	n
COc1ccc(OCCOC(=O)c2ccc(F)c(S(=O)(=O)N3CCOCC3)c2)cc1	n	n	u	n	u
